The source of these data is the supplement of paper PMC6555819.

The first assay has as its system THRa homodimer (NR concentration 90 nM). As to the kind of experiment: PBM binding z-score (relative to random genomic background probes); higher = stronger binding; sequences stand for … in GC…GCGATTGACAGCGTAGAATGAAGG
The method, boiled down: (§1)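 Regression normalization was applied to scanned fluorescence from custom Agilent 4×180K protein-binding microarrays. Before scanning, arrays were incubated 1 h with ligand-free nuclear receptor dimers, and binding was detected with antibodies against each partner (one per run). Binding z-scores use the random background probes as reference.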
As to ACTATTAGTTGAGACGAGGGCAACAGATAGGTTG, the PBM binding z-score was 0.255.

Regarding CCTACTGGCCCAAAGGTCATTGATTCCAATGCTC, the PBM binding z-score was determined as 0.916.

CCTATTAGTTGACCATAAGGGCAACAGAAGCTCG came in with a PBM binding z-score of 1.15.

For GATACAGGGTTAGCTAGAGGCCAGAGTATGGAAA, the PBM binding z-score was -0.252.

The sequence CCTTACGGGTCACTCCAGGTTATAGCGTCGGAGT yielded a PBM binding z-score of 0.469.

Regarding CCTTACGGGTCACTAACAGGTTATAGCATTTGGA, the PBM binding z-score is 0.367.

TCTAGTAGATCAAGCAGGTTAAGAAAGCCTGAGT: the PBM binding z-score was -0.707.

Regarding GCGACTGGGGCATCAGGAGGTTACCATAACTTAA, the PBM binding z-score is -0.0939.

As to CCGACTGTGGCAAAGGTTACCATACTCAGTACGA, the PBM binding z-score is 0.0506.

In turn, CGTCCAAGGTCAAGGTCAGTGCAAGAGACTCGAA yielded a PBM binding z-score of 3.91.

Take CCTACTGGGCCAAAGGTTATTGATTCCAATGCTC: the PBM binding z-score is -0.123.

For the sequence ATCTCTAGGTAATACTCAGTTCAGTGAAGAACGC, the PBM binding z-score is 1.33.

In turn, CCTACTGGGCCAAGGGTCATTGATTCCAATGCTC came in with a PBM binding z-score of 0.000297.

ATAAGTAGGTTAAGGGTCATTCAGGTTGGTTCGC had a PBM binding z-score of 2.27.

Regarding GGAACGAGGGCATTCGACTTGATAGCATGGCGAT, the PBM binding z-score is -0.453.

Take GGAACGAAGGCAAAGTTGATAGCATCTGTCGACG: the PBM binding z-score is -1.21.

The sequence CGACCTAGGTCAAGGACAGTGAATCTCCGCACGC gave a PBM binding z-score of 2.25.

CCGACTGGGGCATAGGTTACCATACTCAGTACGA: the PBM binding z-score was -0.456.

The sequence TCATATAGGTATATGCTAGGTGAAAGTCCGATCT had a PBM binding z-score of 0.758.

TCTTGTAGATCAAAGTTTAAGAAAGCCGAAGCCT: the PBM binding z-score is -0.571.

As to CCTATTAGTTGACCAGAAGGGCAACCGAAGCTCG, the PBM binding z-score worked out at 0.383.

Turning to TCGAGTAGGTTAGGGGCATTAAGAATGGCGTCGA, the PBM binding z-score came to 0.048.

Regarding TCTATTAGTTGAAGGGCAACCAACGAGTCCGTTT, the PBM binding z-score was 0.123.

As to TAGCCTAGGTCATATCGGGCCAGTATACGCTATA, the PBM binding z-score is 0.783.

TTACCAAGGTGAAGGACGTTGATCCCTCTGTAGA displayed a PBM binding z-score of 0.562.

In turn, AGTCAAAGTTTAGGACGAGGTAACGTAAAGCACG had a PBM binding z-score of 1.51.

As to CGTCCAAGGTCAAAGGGCAGTGAAGAGATGACGG, the PBM binding z-score was determined as 1.86.

The sequence CCTACTGGGACAAAGGTCATTGATTCCAATGCTC displayed a PBM binding z-score of 1.25.

CAAACTGGGTCACGAAAGGTCAAAGTCGAATGAC registered a PBM binding z-score of 1.75.

With CGTCCAAGGTTAATGCTAGGTCAGTGAAAGCATT, the PBM binding z-score stood at 1.31.

Take ACTAGTTGGTCAGTTGAGGTCACACACAATTCGG: the PBM binding z-score was 5.39.

Sequence CAAACTAGGACAAGGTCAAAGTCGGTTTGTGCCA yielded a PBM binding z-score of 2.86.

The sequence ACTTTCGGGTCAACGAGGTTATAGCACGCGTATA showed a PBM binding z-score of 3.51.

In turn, ACAGACAGGGGATGAAGGTAACTCAGGCTATCAT had a PBM binding z-score of 0.491.

The sequence AGAATGAGGTTATACGAAGATCAGGGAAGAAAGT displayed a PBM binding z-score of 0.403.

As for GCTAGCAGGCCATTTGGGTCACTCAATGACGGGC, the PBM binding z-score amounted to 0.534.

For the sequence TCATATAGATAAATGCTAGGTGAAAGTCCGATCT, the PBM binding z-score amounted to 0.378.

Take TAGCCTAGGTCATTGGGCCTGTATAGTACGCATC: the PBM binding z-score turned out to be 0.697.

For AATGCAGGGTCATCGTAGGCCAGAGTACGCACAG, the PBM binding z-score was 0.92.

Take CCTTACGGGTCACTGACAGGTTGTAGCATTTGGA: the PBM binding z-score worked out at 0.174.

For a further assay, the system named is VDR homodimer (NR concentration 270 nM). The description is as above. The method, boiled down: as §1
As to ACTATTAGTTGAGACGAGGGCAACAGATAGGTTG, the PBM binding z-score is 1.15.

Sequence CCTACTGGCCCAAAGGTCATTGATTCCAATGCTC gave a PBM binding z-score of 2.14.

Regarding CCTATTAGTTGACCATAAGGGCAACAGAAGCTCG, the PBM binding z-score was 0.832.

The sequence GATACAGGGTTAGCTAGAGGCCAGAGTATGGAAA gave a PBM binding z-score of 0.162.

The sequence CCTTACGGGTCACTCCAGGTTATAGCGTCGGAGT gave a PBM binding z-score of 1.5.

CCTTACGGGTCACTAACAGGTTATAGCATTTGGA had a PBM binding z-score of 1.29.

Regarding TCTAGTAGATCAAGCAGGTTAAGAAAGCCTGAGT, the PBM binding z-score is -0.397.

As for GCGACTGGGGCATCAGGAGGTTACCATAACTTAA, the PBM binding z-score came to 0.186.

In turn, CCGACTGTGGCAAAGGTTACCATACTCAGTACGA had a PBM binding z-score of 0.185.

For the sequence CGTCCAAGGTCAAGGTCAGTGCAAGAGACTCGAA, the PBM binding z-score turned out to be 3.18.

CCTACTGGGCCAAAGGTTATTGATTCCAATGCTC: the PBM binding z-score came out at 0.0494.

As to ATCTCTAGGTAATACTCAGTTCAGTGAAGAACGC, the PBM binding z-score was 1.89.

With CCTACTGGGCCAAGGGTCATTGATTCCAATGCTC, the PBM binding z-score stood at 1.68.

Sequence ATAAGTAGGTTAAGGGTCATTCAGGTTGGTTCGC had a PBM binding z-score of 4.94.

GGAACGAGGGCATTCGACTTGATAGCATGGCGAT had a PBM binding z-score of 2.32.

GGAACGAAGGCAAAGTTGATAGCATCTGTCGACG: the PBM binding z-score was -1.02.

The sequence CGACCTAGGTCAAGGACAGTGAATCTCCGCACGC registered a PBM binding z-score of 0.294.

In the case of CCGACTGGGGCATAGGTTACCATACTCAGTACGA, the PBM binding z-score was -0.332.

In the case of TCATATAGGTATATGCTAGGTGAAAGTCCGATCT, the PBM binding z-score is -0.0233.

Regarding TCTTGTAGATCAAAGTTTAAGAAAGCCGAAGCCT, the PBM binding z-score was -0.214.

Regarding CCTATTAGTTGACCAGAAGGGCAACCGAAGCTCG, the PBM binding z-score was 0.595.

Regarding TCGAGTAGGTTAGGGGCATTAAGAATGGCGTCGA, the PBM binding z-score turned out to be 0.785.

Sequence TCTATTAGTTGAAGGGCAACCAACGAGTCCGTTT showed a PBM binding z-score of 0.984.

TAGCCTAGGTCATATCGGGCCAGTATACGCTATA gave a PBM binding z-score of 0.939.

With TTACCAAGGTGAAGGACGTTGATCCCTCTGTAGA, the PBM binding z-score is -0.106.

Regarding AGTCAAAGTTTAGGACGAGGTAACGTAAAGCACG, the PBM binding z-score was 0.0811.

CGTCCAAGGTCAAAGGGCAGTGAAGAGATGACGG gave a PBM binding z-score of 2.28.

The sequence CCTACTGGGACAAAGGTCATTGATTCCAATGCTC showed a PBM binding z-score of 2.94.

CAAACTGGGTCACGAAAGGTCAAAGTCGAATGAC gave a PBM binding z-score of 3.72.

In turn, CGTCCAAGGTTAATGCTAGGTCAGTGAAAGCATT came in with a PBM binding z-score of 0.435.

ACTAGTTGGTCAGTTGAGGTCACACACAATTCGG gave a PBM binding z-score of 4.05.

Take CAAACTAGGACAAGGTCAAAGTCGGTTTGTGCCA: the PBM binding z-score came to 3.88.

For ACTTTCGGGTCAACGAGGTTATAGCACGCGTATA, the PBM binding z-score was 4.05.

Consider ACAGACAGGGGATGAAGGTAACTCAGGCTATCAT, for which the PBM binding z-score was -0.173.

For AGAATGAGGTTATACGAAGATCAGGGAAGAAAGT, the PBM binding z-score worked out at 0.752.

GCTAGCAGGCCATTTGGGTCACTCAATGACGGGC yielded a PBM binding z-score of 0.524.

For TCATATAGATAAATGCTAGGTGAAAGTCCGATCT, the PBM binding z-score amounted to 0.203.

With TAGCCTAGGTCATTGGGCCTGTATAGTACGCATC, the PBM binding z-score amounted to 1.12.

Sequence AATGCAGGGTCATCGTAGGCCAGAGTACGCACAG gave a PBM binding z-score of 3.45.

CCTTACGGGTCACTGACAGGTTGTAGCATTTGGA gave a PBM binding z-score of 0.754.
